Results reported in PubChem BioAssay AID720706 (Broad Institute, 2013).
About 5,500 (1.6%) of roughly 350,000 compounds were called active.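 How the source made its calls: active means significant combined selectivity score with lowered wild-type GFP, culture density cut under 30%, mutant RFP and density less affected; inactive means any of these conditions unmet.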 Shown is part of a subset that was picked to be rich in actives.

assay: GFP drop in mixed WT/humanized-ribosome E. coli culture – GFP/RFP fluorescence, OD600, single point, bacterial rRNA inhibitor project, primary screen (AID 720706); details: E. coli WT GFP vs humanized-ribosome RFP mutants, 24 h; GFP signal change (wild-type ribosome): stronger effect = lower value, DMSO median 0, no signal -100; OD600 change: measured here: OD600 growth, DMSO median 0, no signal -100; RFP signal change: measured here: RFP humanized mutant strains, DMSO median 0, no signal -100, concentration not given here

Row | SMILES | GFP signal change (wild-type ribosome) | OD600 change [%] | RFP signal change [%]
1 | COc1ccc(Cl)cc1NC(=O)C(C)N1CCc2ccccc21 (stereo not drawn) | -31% (active) | -24.4 | -3.11
2 | C[C@H]1CN([C@@H](C)CO)C(=O)c2c(c3ccccc3n2C)-c2ccccc2CO[C@@H]1CN(C)CC1CCCCC1 | -7.33% (inactive) | -38.8 | 12.5
3 | CCc1ccccc1NC(=O)CN(C)C(=O)c1cc(C2CC2)nn1-c1ccccc1 | -2.02% (inactive) | -16.5 | 3.78
4 | COc1ccc2c3c(n(C)c2c1)[C@@H](CO)N(Cc1ccccc1OC)CC31CN(CC2CCOCC2)C1 | 2.13% (inactive) | 1.76 | -0.161
5 | O=C(c1cccc(F)c1)N1CC(=O)N2[C@H](C1)[C@@H](c1ccc(C#Cc3ccc(F)cc3)cc1)[C@@H]2CO | 1.74% (inactive) | -7.67 | 4.35
6 | Cc1ccc(C(=O)NN(CCC#N)C2=NS(=O)(=O)c3ccccc32)cc1 | 11% (inactive) | 11 | 1.04
7 | CC1CCCCC12NC(=O)N(CC(=O)OCc1c(F)cccc1Cl)C2=O (stereo not drawn) | -24.1% (active) | -16.3 | 0.314
8 | CC(NC(=O)c1ccccc1)C(=O)OCC(=O)Nc1cccc(S(=O)(=O)N2CCCC2)c1 (stereo not drawn) | -2.56% (inactive) | 4.84 | -0.0785
9 | COCC(=O)N1CC(=O)N2[C@H](CO)[C@@H](c3ccc(C#CC4CCCCC4)cc3)[C@@H]2C1 | -1.52% (inactive) | -39.4 | 13.9
10 | Cn1c(SCC(=O)Nc2nccs2)nnc1-c1cccnc1 | 11.6% (inactive) | 16.8 | -1.48
11 | C[C@@H]1CCCCO[C@@H](CN(C)Cc2ccc(C(=O)Nc3ccccc3N)cc2)[C@H](C)CN([C@H](C)CO)C(=O)c2cc(N(C)C)ccc2O1 | 0.759% (inactive) | 1.41 | -1.39
12 | Cc1ccc(C(=O)OCC(=O)N2CC(C)CC(C)C2)cc1S(=O)(=O)N1CCCCC1 (stereo not drawn) | -26.5% (inactive) | -33.2 | -6.95
13 | COCCNC(=O)C[C@H]1C[C@H]2c3cc(NS(C)(=O)=O)ccc3O[C@H]2[C@H](CO)O1 | 3.03% (inactive) | -0.685 | -2.39
14 | Cc1noc(C)c1S(=O)(=O)Nc1ccc2c(c1)CC(=O)N([C@H](C)CO)C[C@@H](C)[C@@H](CN(C)Cc1ccncc1)O2 | -1.08% (inactive) | 6.97 | 0.021
15 | OC[C@@H]1CN(Cc2ccc(F)cc2)C[C@H](n2cnc3c(NC4CCCC4)ncnc32)O1 | -15.1% (inactive) | -8.49 | 0.518
16 | Cc1noc(C)c1NC(=O)Nc1ccc2c(c1)C(=O)N([C@@H](C)CO)C[C@H](C)[C@H](CN(C)CC1CCCCC1)O2 | 2.74% (inactive) | 1.93 | -1.48

Row | SMILES | GFP signal change (wild-type ribosome) | OD600 change [%] | RFP signal change [%]
17 | CCOC(=O)C1(CCOc2ccccc2)CCN(Cc2cc(OC)cc(OC)c2)CC1 | -33.8% (active) | -25.8 | -6.01
18 | Cc1nn(-c2ccc(F)cc2)c(Cl)c1/C=C(/CCC(=O)O)c1nc2ccccc2s1 | -52.2% (inactive) | -75.8 | -17.8
19 | CCOc1ccccc1Nc1ccc(C(=O)O)cc1[N+](=O)[O-] | 1.23% (inactive) | -10.5 | -0.853
20 | C[C@@H]1CN([C@H](C)CO)C(=O)c2cc(-c3cccc(F)c3)cnc2O[C@@H]1CN(C)C | 2.27% (inactive) | 6.45 | -2.92
21 | C[C@@H]1CN([C@@H](C)CO)C(=O)c2cc(NS(=O)(=O)c3ccccc3)ccc2O[C@@H]1CN(C)Cc1ccc(C(=O)Nc2ccccc2N)cc1 | -20.2% (active) | -5.29 | 5.46
22 | Cc1onc(-c2c(Cl)cccc2Cl)c1C(=O)NNC(=O)c1c(-c2c(Cl)cccc2Cl)noc1C | -35.2% (active) | -26.9 | 1.07
23 | CN(C)C(=O)c1cccc(-c2ccc([C@H]3[C@H](CO)N4C(=O)CN(C(=O)Cc5ccccc5)C[C@@H]34)cc2)c1 | 6.84% (inactive) | 11.5 | 5.77
24 | CO[C@@H]1CN(C)C(=O)c2cc(NS(=O)(=O)c3ccccc3)ccc2OC[C@@H](C)N(C(=O)NC(C)C)C[C@@H]1C | 1.8% (inactive) | -5.96 | -2.55
25 | CCCN(CC1CC1)C(=S)NC(=O)c1ccccc1Br | -22.1% (active) | -12 | -8.89
26 | CC1(C(=O)O)CCC(C(=O)Nc2ccc(Cl)c(Cl)c2)C1(C)C (stereo not drawn) | -23.4% (active) | -16.1 | -7.62
27 | O=S(=O)(NC[C@H]1[C@H](c2ccccc2)[C@H](CO)N1CC1CC1)c1ccccc1 | -3.76% (inactive) | -2.41 | -1.76
28 | CC(C)NC(=O)Nc1ccc2c(c1)CC(=O)N([C@@H](C)CO)C[C@@H](C)[C@H](CN(C)Cc1ccc(C(F)(F)F)cc1)O2 | 2.02% (inactive) | -34.5 | -0.097
29 | CC(C)(C)[S@](=O)N1Cc2cc(C(=O)N[C@@H]3CCN(Cc4ccccc4)C3)nc(-c3cccc(-c4ccncc4)c3)c2[C@@H]1CCO | 1.13% (inactive) | 9.43 | -4.39
30 | CC(=O)Nc1cccc(NC(=O)c2ccc3c(c2)CCN3S(C)(=O)=O)c1 | -1.52% (inactive) | 7.81 | 5.89
31 | OC[C@@H]1CN(Cc2ccc(-c3ccccc3)cc2)C[C@H](n2cnc3c(NC4CCCC4)ncnc32)O1 | -21.9% (active) | -14.8 | -2.32
